DAX1 inh-1 – inhibits human nuclear receptor DAX1; P51843; HEK293 Gal4-DAX1 luciferase reporter, luminescence; inhibition, % at 6.75 µM; 340,000 compounds, 0.99% hits; AID 504766;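 active = inhibition above the mean over all tested compounds plus 3 SD, cut at about 4.2% in these data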;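 also: 0% = DAX1-transfected cells with DMSO and 100% = empty-vector control cells with DMSO; inhibition shows as a rise in luminescence from relieved DAX1 repression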
Target sequence (P51843 207-470 limits assumed): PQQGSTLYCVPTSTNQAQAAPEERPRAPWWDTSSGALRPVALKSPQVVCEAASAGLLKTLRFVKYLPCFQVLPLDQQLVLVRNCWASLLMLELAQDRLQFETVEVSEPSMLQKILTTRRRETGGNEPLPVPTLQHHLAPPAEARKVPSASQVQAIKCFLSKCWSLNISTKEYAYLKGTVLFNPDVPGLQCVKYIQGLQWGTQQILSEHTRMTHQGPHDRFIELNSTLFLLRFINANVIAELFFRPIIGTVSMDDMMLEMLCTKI
hgDAF12 agonist – hgDAF-12 agonism, primary luciferase screen. HEK293 GAL4-hgDAF12 UAS-luciferase reporter, agonist luminescence; normalized to butyrate control. activation, % at 6.8 µM. 370,000 compounds, 1.8% hits;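 active = activation above a cutoff set at the mean of all screened compounds plus 3 SD, cut at about 10% in these data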;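 also: 0% = DMSO wells and 100% = sodium butyrate wells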
ssDAF12 agonist – activators of S. stercoralis DAF-12 nuclear receptor; HEK293 ssDAF-12/GRIP1 lit1-tk-luc reporter, luminescence; % of 3 µM dafachronic acid response; activation, % at 6.8 µM; 370,000 compounds, 1% hits; AID 652126;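 active = activation above the mean over all tested compounds plus 3 SD, cut at about 0.9% in these data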;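 also: 0% = DMSO-only wells and 100% = 3 µM delta7-dafachronic acid wells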
SMARCA2 act – increases SMARCA2 function in MMTV reporter cells; MG213 cells, MMTV-luciferase reporter, dexamethasone, overnight; activation, % at 9.1 µM; 370,000 compounds, 1% hits; in the data active = activation above about 7.8%;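 also: 0% = vehicle wells and 100% = reference activator wells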
DAX1 inh-2 – DAX1 (NR0B1) inhibition, primary screen | inhibition, % at 6.8 µM | AID 652010 | 370,000 compounds, 1.1% hits | HEK293T StAR-luciferase reporter, SF-1/DAX-1 repression relief;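 active = inhibition above the mean over all tested compounds plus 3 SD, cut at about 3.6% in these data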;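 also: 0% = DAX-1 cells with DMSO and 100% = cells lacking DAX-1 with DMSO; higher inhibition means more luminescence from relief of DAX-1 repression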
hcDAF12 agonist – H. contortus DAF-12 activation, primary screen; 370,000 compounds, 1.4% hits; activation, % at 6.8 µM; HEK293 hcDAF-12 lit1-tk-luc reporter, luminescence; 0% DMSO, 100% Δ7-dafachronic acid;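 active = activation above the mean of all tested compounds plus 3 SD, cut at about 5.5% in these data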;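 also: 100% = response to 3 µM Δ7-dafachronic acid high control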
* marks the source's active call; other numbers are inactive results; . = no result given. In the library only some 4.8% were active in any assay of this set; here they are far more common.

SMILES	DAX1 inh-1	hgDAF12 agonist	ssDAF12 agonist	SMARCA2 act	DAX1 inh-2	hcDAF12 agonist
CC(C)C1NC(=S)N(C2CCCCC2)C1=O (stereo not given)	0	2	1.2*	-2	0	-1
CC1CC(=O)c2cnc(NCc3ccco3)nc2C1 (stereo not given)	2	1	-1	-1	0	1
C=C(c1cn(C(C)=O)c2ccccc12)c1cn(C(C)=O)c2ccccc12	2	2	0	-4	1	5.7*
O=C(COC(=O)c1ccc2ccccc2n1)NCc1ccccc1	4.9*	2	-1	-1	0	0
Cc1ccc(S(=O)(=O)c2nc(Nc3ccccc3C#N)sc2Cl)cc1	0	-2	-1	-4	0	6.3*
COc1cc(/C=C(/C#N)C(=O)Nc2ccccc2)ccc1OCc1ccc(C(=O)O)cc1	-1	0	-1	2	0	1
CCOC(=O)c1cn(Cc2ccc(C)cc2)nn1	-1	-2	-1	-1	-1	5.8*
CCOc1ccc(N2C(=O)c3ccccc3NC2(C)CC)cc1 (stereo not given)	0	12*	-1	0	3.7*	3
CCCOc1ccc(N2C(=O)CC(N(CCCO)C(=O)CC)C2=O)cc1 (stereo not given)	1	0	-1	0	0	-2
CC(C)Oc1cccc(C2NC(=O)c3ccccc3O2)c1 (stereo not given)	4.7*	2	-1	0	0	2
CCOC(=O)c1sc(NC(=O)Nc2cccc(Cl)c2)cc1C	1	10	1	-4	1	1
CSCC[C@H](NC(=O)OC(C)(C)C)C(=O)N1CCC(C(=O)N[C@@H](C)C(=O)NC(C)c2ccccc2)CC1 (stereo not given in full)	8.3*	2	-2	1	0	-2
CCOC(=O)N1CCN(C(=O)COc2cc(=O)n(CC)c3ccccc23)CC1	8.2*	0	-1	-1	0	-1
COc1cccc(-c2cccc3c4c([nH]c23)[C@@H]2C[C@H]3[C@@H](C(=O)N2CC4)[C@H](C)ON3C)c1	.	5	-1	-4	1	-2
O=C(Nc1nc2ncccn2c1-c1ccccc1)c1ccccc1	.	0	-1	-1	-1	-2
CCOC(=O)c1sc(-c2ccc(OC)cc2)cc1N	3	12*	0	6	2	4
CN(C)C1=NCCN1CCCC1CCCC1	2	0	-1	0	0	-1
C=CCN1C(=O)[C@@H](CC(=O)NCC23CC4CC(CC(C4)C2)C3)[C@]2(C(=O)OCC)CCCCC/C=C/12	.	2	-1	-3	-1	2
CCCc1nc2ccc(C(=O)OC)cn2c1Cc1ccccc1	.	1	1.0*	1	0	5
O=C(O)c1ccc(/C=N/NC(=O)c2ccc3c(c2)OCCO3)cc1	0	6	0	1	1	5
CN(CC#Cc1ccccc1)C(N)=NC(=O)/C=C/c1cccc(C(F)(F)F)c1	.	-3	-2	-3	0	-2
O=C(NCc1ccccc1)N1CCC(c2nc3ccc(Cl)cc3[nH]2)CC1	.	-2	-2	2	1	-4
Cc1ccc(C(=O)CCC(=O)Nc2ccccc2F)cc1	3	3	1.0*	2	0	1
COc1ccc(-n2cc(COC(=O)NCCc3c[nH]c4ccccc34)nn2)cc1	.	0	-2	0	-1	0
O=C(Nc1ccc2c(c1)Cc1ccccc1-2)NC1CCCCN(Cc2cccc(Cl)c2)C1=O (stereo not given)	.	8	-1	-2	1	-1
Cc1ccc(OCC(=O)Nc2ccccc2F)cc1	6.1*	13*	0	-2	2	4
Cc1nc(SCC(N)=O)[nH]c(=O)c1C	.	1	-1	.	.	-1
Cc1ccc(OC(=O)COc2ccccc2C)c(-n2nc3ccccc3n2)c1	1	10	0	4	3	6.2*
COCCCNC(=O)CC1C[C@H](C(=O)N2CCOCC2)[C@@]2(C)c3[nH]c4ccc(OC)cc4c3CCN2C1=O (stereo not given in full)	-1	3	-1	-3	4.1*	2

Screening data deposited in PubChem by The Scripps Research Institute Molecular Screening Center.
